From the supplement of paper PMC10849652
Of roughly 7,900 targets only a part is listed; those with a hit were picked by preference. About 0.6% of all pairs of compound and target were hits.

compound: c1cn2cc(-c3ccc4cn[nH]c4c3)nc(Nc3ccc(N4CCOCC4)cc3)c2n1 [entospletinib]; experiment: log2 fold change, soluble protein after heating vs DMSO (PISA); higher = thermal stabilisation; K562 cells, 10 uM, 30 min; active = over 0.2 and 3.5 SD of the protein, either way, in both replicates (recomputed)
How it was run: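 K562 cells at 2×10^6 cells/mL were exposed to 10 μM compound for 30 min, then aliquots were heated for 3 min across 48°C-58°C, pooled, and extracted in PBS containing 0.5% NP-40 at 4°C. The supernatant after 21,000xg for 90 min was taken as soluble protein and measured by TMTpro 16plex LC-MS/MS with channel sums equalised. Thermal stability is reported relative to control samples, with values from duplicates. Fold changes are given on a log2 scale.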

Sequence of UniProt Q96EV8 (Q96EV8 whole entry, looked up): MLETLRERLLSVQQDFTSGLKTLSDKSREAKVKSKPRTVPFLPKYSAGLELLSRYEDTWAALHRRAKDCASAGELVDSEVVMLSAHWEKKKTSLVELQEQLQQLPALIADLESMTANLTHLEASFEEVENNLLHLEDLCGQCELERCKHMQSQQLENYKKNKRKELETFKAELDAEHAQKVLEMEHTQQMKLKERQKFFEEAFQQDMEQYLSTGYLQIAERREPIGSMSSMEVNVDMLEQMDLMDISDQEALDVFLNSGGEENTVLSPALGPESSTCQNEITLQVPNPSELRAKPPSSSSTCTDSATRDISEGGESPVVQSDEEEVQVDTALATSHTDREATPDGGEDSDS
Sequence of UniProt Q96CS3 (Q96CS3 whole entry, looked up): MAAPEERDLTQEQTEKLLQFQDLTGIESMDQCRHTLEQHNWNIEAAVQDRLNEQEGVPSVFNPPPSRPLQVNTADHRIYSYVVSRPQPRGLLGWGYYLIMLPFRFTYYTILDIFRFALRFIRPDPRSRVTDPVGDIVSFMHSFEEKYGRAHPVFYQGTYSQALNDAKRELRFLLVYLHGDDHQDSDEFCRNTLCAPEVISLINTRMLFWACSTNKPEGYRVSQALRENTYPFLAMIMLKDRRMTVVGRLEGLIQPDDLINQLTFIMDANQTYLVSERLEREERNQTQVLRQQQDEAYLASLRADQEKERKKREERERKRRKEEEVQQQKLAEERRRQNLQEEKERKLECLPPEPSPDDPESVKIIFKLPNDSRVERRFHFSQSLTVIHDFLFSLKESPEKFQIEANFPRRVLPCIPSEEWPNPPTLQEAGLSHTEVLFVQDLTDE
Sequence of UniProt Q9NZJ5 (Q9NZJ5 whole entry, looked up): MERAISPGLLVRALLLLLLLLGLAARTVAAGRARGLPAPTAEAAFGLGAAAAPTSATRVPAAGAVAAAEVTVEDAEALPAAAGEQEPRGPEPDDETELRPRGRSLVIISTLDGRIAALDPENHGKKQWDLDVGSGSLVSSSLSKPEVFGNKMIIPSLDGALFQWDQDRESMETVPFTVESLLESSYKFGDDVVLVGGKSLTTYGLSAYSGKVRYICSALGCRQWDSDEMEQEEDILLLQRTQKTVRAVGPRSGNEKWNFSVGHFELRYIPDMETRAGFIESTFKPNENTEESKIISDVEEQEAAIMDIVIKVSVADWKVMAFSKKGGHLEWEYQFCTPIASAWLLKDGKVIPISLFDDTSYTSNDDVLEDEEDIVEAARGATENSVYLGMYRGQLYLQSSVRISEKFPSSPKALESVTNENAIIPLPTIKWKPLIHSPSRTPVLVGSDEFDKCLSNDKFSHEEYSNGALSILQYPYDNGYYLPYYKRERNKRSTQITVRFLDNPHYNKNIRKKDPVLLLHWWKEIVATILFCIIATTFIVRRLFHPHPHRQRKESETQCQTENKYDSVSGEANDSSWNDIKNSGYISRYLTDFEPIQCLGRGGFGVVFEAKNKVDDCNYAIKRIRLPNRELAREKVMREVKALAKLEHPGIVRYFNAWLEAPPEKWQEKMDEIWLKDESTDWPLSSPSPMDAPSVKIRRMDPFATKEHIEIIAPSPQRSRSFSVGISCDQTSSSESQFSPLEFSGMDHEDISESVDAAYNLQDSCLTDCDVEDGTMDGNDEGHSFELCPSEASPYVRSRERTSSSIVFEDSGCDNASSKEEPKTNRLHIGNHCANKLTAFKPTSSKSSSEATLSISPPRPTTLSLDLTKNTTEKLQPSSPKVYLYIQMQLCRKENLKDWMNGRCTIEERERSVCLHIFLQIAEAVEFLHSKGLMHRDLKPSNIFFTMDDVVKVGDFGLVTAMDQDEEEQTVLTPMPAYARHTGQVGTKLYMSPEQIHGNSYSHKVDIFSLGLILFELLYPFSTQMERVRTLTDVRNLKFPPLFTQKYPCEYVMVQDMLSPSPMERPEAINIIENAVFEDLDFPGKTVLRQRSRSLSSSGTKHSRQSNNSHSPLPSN
Sequence of UniProt Q8NDI1 (Q8NDI1 whole entry, looked up): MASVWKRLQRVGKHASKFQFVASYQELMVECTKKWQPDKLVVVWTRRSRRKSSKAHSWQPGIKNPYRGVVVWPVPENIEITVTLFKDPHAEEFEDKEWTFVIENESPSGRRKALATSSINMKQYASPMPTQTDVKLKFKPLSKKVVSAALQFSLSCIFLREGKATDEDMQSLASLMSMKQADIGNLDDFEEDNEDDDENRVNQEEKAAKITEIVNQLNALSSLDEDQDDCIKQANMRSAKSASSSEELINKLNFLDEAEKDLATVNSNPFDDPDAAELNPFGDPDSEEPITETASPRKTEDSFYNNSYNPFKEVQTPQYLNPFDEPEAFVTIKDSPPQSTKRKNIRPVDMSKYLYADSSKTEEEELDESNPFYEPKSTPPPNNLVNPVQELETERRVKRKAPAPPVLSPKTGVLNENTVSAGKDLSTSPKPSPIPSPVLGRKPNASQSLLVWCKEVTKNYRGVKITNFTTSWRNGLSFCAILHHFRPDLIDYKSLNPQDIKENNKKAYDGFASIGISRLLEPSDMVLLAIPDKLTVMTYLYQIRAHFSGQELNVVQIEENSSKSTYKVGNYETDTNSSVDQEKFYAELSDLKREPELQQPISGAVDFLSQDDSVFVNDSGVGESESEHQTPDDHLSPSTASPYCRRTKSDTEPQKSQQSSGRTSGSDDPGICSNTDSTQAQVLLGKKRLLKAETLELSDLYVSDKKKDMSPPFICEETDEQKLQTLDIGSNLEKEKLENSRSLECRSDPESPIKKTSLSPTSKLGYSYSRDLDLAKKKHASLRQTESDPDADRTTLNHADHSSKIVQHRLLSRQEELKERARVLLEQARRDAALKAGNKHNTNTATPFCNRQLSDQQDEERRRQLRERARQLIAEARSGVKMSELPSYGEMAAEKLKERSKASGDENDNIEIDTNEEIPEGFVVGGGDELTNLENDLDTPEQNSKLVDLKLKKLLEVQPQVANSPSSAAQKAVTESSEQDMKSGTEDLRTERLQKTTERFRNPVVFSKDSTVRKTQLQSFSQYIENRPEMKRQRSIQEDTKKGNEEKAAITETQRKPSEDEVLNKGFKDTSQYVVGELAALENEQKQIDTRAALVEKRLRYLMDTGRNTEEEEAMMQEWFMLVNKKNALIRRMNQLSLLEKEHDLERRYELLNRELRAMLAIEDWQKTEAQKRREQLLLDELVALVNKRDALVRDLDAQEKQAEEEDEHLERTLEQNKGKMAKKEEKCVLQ
Sequence of UniProt Q8TCE6 (Q8TCE6 whole entry, looked up): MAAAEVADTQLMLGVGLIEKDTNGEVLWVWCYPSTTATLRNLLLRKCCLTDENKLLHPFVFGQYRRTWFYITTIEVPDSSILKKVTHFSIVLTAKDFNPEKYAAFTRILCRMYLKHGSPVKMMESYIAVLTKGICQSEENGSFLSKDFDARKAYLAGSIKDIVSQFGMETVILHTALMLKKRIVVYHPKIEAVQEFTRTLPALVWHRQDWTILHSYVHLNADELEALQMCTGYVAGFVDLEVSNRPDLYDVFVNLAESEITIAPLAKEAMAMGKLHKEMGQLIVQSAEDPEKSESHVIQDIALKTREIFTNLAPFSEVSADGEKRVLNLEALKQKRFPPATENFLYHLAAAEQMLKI
Sequence of UniProt Q9UPT5 (Q9UPT5 whole entry, looked up): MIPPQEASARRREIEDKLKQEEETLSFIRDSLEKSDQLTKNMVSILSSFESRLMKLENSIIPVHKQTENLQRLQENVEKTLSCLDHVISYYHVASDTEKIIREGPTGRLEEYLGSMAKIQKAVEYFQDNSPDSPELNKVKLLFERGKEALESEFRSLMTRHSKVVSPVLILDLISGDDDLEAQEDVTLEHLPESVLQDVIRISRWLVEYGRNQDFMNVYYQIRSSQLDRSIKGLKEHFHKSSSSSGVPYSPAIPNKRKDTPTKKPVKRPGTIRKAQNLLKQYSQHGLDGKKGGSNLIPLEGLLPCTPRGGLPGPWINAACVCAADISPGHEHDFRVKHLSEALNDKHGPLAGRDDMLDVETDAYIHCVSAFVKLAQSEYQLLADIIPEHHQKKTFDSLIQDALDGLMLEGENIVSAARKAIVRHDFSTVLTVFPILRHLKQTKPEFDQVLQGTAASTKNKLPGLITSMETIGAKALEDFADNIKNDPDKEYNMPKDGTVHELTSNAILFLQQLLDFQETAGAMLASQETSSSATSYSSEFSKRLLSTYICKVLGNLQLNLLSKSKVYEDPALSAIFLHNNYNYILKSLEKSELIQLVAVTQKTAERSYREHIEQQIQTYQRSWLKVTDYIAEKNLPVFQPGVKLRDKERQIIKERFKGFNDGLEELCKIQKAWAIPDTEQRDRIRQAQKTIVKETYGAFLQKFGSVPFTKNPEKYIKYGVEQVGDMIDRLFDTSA
Sequence of UniProt O00418 (O00418 whole entry, looked up): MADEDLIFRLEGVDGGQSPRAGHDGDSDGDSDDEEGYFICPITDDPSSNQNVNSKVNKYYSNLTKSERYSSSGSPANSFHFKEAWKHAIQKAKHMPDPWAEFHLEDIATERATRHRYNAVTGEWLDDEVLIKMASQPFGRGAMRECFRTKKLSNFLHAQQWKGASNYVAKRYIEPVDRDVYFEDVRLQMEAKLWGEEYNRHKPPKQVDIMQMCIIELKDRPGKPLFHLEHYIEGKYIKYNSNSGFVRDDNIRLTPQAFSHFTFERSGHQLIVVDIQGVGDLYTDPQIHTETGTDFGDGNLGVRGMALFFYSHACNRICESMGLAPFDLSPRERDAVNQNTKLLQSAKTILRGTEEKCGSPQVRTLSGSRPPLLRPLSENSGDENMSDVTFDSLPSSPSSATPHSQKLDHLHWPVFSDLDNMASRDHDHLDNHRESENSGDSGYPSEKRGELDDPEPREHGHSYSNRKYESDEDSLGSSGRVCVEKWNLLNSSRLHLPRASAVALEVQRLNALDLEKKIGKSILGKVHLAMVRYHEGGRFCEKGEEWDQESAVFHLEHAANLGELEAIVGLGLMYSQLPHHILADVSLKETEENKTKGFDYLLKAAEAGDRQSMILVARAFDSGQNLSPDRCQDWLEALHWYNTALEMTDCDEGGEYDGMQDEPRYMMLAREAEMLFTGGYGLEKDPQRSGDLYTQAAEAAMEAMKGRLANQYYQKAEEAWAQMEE

log2 fold change, inactive:
ETNK1 (UniProt Q9HBU6) -0.008
FAM241A (UniProt Q8N8J7) -0.008
FAF2 (UniProt Q96CS3) -0.015
EGLN1 (UniProt Q9GZT9) 0
DHRS7B (UniProt Q6IAN0) 0.134
DTNBP1 (UniProt Q96EV8) 0.004
DNAH5 (UniProt Q8TE73) -0.039
DIP2A (UniProt Q14689) -0.128
DBNL isoform 3 (UniProt Q9UJU6) -0.087
EEF1A1 (UniProt P68104) 0.046
DYNC1I2 isoform 2 (UniProt Q13409) 0.082
DHX36 (UniProt Q9H2U1) 0.016
EIF4G1 isoform 8 (UniProt Q04637) 0.024
DTWD1 (UniProt Q8N5C7) 0.039
EIF4E isoform 2 (UniProt P06730) 0.062
FAM207A (UniProt Q9NSI2) 0.013
DYRK1A isoform 2 (UniProt Q13627) 0.003
EIF4G3 isoform 3 (UniProt O43432) 0.118
DNTTIP2 (UniProt Q5QJE6) 0.108
DHX16 (UniProt O60231) 0.01
EHBP1 (UniProt Q8NDI1) -0.082
EXOC7 (UniProt Q9UPT5) -0.106
DENND10 (UniProt Q8TCE6) -0.006
EDRF1 (UniProt Q3B7T1) -0.036
ELAC1 (UniProt Q9H777) 0.069
DYNC1LI2 (UniProt O43237) -0.005
DHRS3 (UniProt O75911) -0.041
DAB2 (UniProt P98082) 0.043
DFFB (UniProt O76075) -0.024
DSN1 (UniProt Q9H410) -0.044
EEF2K (UniProt O00418) 0.09
F5 (UniProt P12259) 0.133
EIF2AK3 (UniProt Q9NZJ5) -0.03
DERPC (UniProt P0CG12) 0.125
DCAF6 isoform 3 (UniProt Q58WW2) -0.008
